SNCA viab count – counter-screen for SNCA expression inhibitors: cell viability | HEK-293-SNCA-luc viability, GF-AFC fluorescence, 24 h | 150,000 tested, 0.12% active | Potency, µM (series often up to 57.1 µM), hits mostly cytotoxic | AID 1671193; note: nearly all actives have a fitted effect of over 30% in size
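Cytotoxicity counterscreen: after 24 h compound treatment of genome-edited SNCA-luciferase HEK-293 cells, live-cell protease substrate GF-AFC read by fluorescence after 30 min; activity scaled between DMSO (0%) and medium-only (-100%), curves Hill-fitted.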
IP6K1 inhibitor – IP6K1 kinase inhibition; Q92551; IP6K1 kinase, ADP-Glo luminescence, 2 h; stronger effect = lower value; activity change, % (series mostly up to about 58 µM); 140,000 tested, 0.81% active; AID 1645851; in the data active = activity change below about -25%
Target sequence (Q92551 whole entry, looked up): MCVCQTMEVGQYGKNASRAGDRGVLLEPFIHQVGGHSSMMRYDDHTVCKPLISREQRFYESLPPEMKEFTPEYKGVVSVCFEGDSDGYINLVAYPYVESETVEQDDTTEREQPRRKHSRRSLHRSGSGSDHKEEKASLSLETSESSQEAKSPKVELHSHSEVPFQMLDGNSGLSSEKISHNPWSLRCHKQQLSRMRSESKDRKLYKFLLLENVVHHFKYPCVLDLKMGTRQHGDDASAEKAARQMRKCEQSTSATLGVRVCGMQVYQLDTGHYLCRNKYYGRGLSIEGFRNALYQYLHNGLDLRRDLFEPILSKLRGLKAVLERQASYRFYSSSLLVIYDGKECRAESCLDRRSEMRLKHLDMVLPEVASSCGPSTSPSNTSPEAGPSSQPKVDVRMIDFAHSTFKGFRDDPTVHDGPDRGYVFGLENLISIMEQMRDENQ
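ADP-Glo luminescence measures ADP made by human IP6K1 during a 2 h RT reaction with ATP/IP6 (mix at 1.3 mM/130 uM); top library doses 57.5 and 19.1 uM final.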
SNCA expr inh – inhibitors of alpha-synuclein (SNCA) gene expression; HEK-293 SNCA-luciferase knock-in, luminescence, 24 h; Potency, µM (doses to about 57.2 µM), usual class: inhibitors; 140,000 tested, 0.17% active; AID 1671194; note: nearly all actives have a fitted effect of over 45% in size
KDM5B inh – inhibitors of human KDM5B histone demethylase; Q9UGL1; KDM5B demethylase, FDH-coupled NADH fluorescence (FDH is formaldehyde dehydrogenase); Potency, µM (titrated, usually from 57.7 µM), actives largely listed as inhibitors; 220,000 tested, 2.6% active; AID 1347165; note: nearly all actives have a fitted effect of over 70% in size
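Compound dilutions met 200 nM (final) KDM5BΔAP for 10 min at room temperature before substrate addition. The substrate mix held 12.5 µM H3K4me3 with cofactors 25 µM α-ketoglutarate and 50 µM Fe²⁺. NADH signal gain over 30 min defined activity.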
Each line names hits and unclear results; the compound was inactive in the other large screens; ! = not confirmed by another sample. Shown are actives, neighbours in structure and some others; about 3% of the full set was active somewhere. Unless noted, calls come from the whole dose curve; as a rule, active = well fitted curve in the direction sought with a large enough effect; inconclusive = small, poorly fitted or top-dose-only effect, or another doubt; inactive = no such curve, though single readings can be large; an effect the other way counts as inactive or inconclusive.

O[C@H]1[C@H](NCc2cccc(C(F)(F)F)c2)[C@@H](c2ccc(N3CCOCC3)nc2)C[C@H]1O	KDM5B inh 31.6µM
CC(C)CNC(=O)c1cc2cn(C3CC3)cc2s1	KDM5B inh inconclusive
O=C(C1CCCN([S+](=O)([O-])c2cccc(C(F)(F)F)c2)C1)N1CCC(c2ccccc2)CC1 (stereo not given)	SNCA expr inh inconclusive (no result: KDM5B inh)
Clc1ccc(-c2csc(NC3CC3)n2)c(Cl)c1	none (no result: SNCA viab count, IP6K1 inhibitor, SNCA expr inh)
COC(=O)[C@@H]1Cc2c([nH]c3ccccc23)[C@H]2C[C@@H](NCCN3CCOCC3)C[C@@H](c3ccc(F)c(F)c3)N21	SNCA viab count inconclusive, KDM5B inh inconclusive
CC1(C)NC(=O)N(Cc2coc(-c3cccc(Cl)c3)n2)C1=O	none (no result: SNCA viab count, IP6K1 inhibitor, SNCA expr inh)
COc1ncccc1-c1cc(-c2cccnc2)c2cncn2c1	KDM5B inh 35µM
COCCn1ccc2c(C3=CCOCC3)nc(-c3cccc4cn[nH]c34)cc21	KDM5B inh 35µM
O=C(NCc1ccc(F)cc1)c1nc(-c2ccsc2)c2ccccn12	KDM5B inh 25µM
CC(C)OC(=O)N1CCC(COc2cnc3c(ccn3CC(N)=O)c2)CC1	KDM5B inh 39.8µM
O=C(c1ccc(Cl)nc1)N1CCN(c2nccc(Nc3ccccc3F)n2)CC1	none (no result: KDM5B inh)
O=C(O)c1ccc(-c2ccccc2)cc1F	none (no result: SNCA viab count, IP6K1 inhibitor, SNCA expr inh)
COCCCNc1nc2c([S+](=O)([O-])c3ccc(OC)cc3)nnn2c2ccccc12	KDM5B inh 31.6µM
Cc1cn2nc(C(=O)NCc3ccccc3F)cc2c(N2CCCC2)n1	KDM5B inh 25µM
COc1ccc(C2CC(=O)N(c3sc4c(c3C#N)CCCC4)C3=C2C(=O)CCC3)cc1 (stereo not given)	none (no result: SNCA viab count, IP6K1 inhibitor, SNCA expr inh)
O=C(O)COCC(=O)N[C@H]1CCN2C(=O)c3cc(-c4ccccc4F)ccc3NC(=O)[C@H]12	none
CCn1cc(CN2CCN(Cc3ccccc3)CC2)ccc1=O	KDM5B inh inconclusive
CC1(C)CC(N=Cc2ccccc2O)CC(C)(C)N1	none (no result: SNCA viab count, IP6K1 inhibitor, SNCA expr inh)
Cn1cc(CC(=O)N2CCCc3ncc(C(=O)Nc4cccc(F)c4)cc32)c2ccccc21	SNCA viab count inconclusive, KDM5B inh 32µM
CN(Cc1cccc2[nH]ccc12)C1CCc2nn(CC3CC3)c(=O)n2CC1 (stereo not given)	KDM5B inh 25µM
COc1cccc(-c2cn3cc(C(=O)NCC(C)C)nc3s2)c1	none (no result: KDM5B inh)
Nn1c(SC(C(=O)N2CCCC2)c2ccccc2)nnc1-c1cc(Cl)ccc1Cl (stereo not given)	none (no result: SNCA viab count, IP6K1 inhibitor, SNCA expr inh)
COc1ccc(-c2ccnc(-c3nnc(C)n3C3CCCCC3)c2)cc1OC	KDM5B inh 35.5µM
CCc1noc(-c2ccn3c(CNC(=O)CCC4CCCC4)nnc3c2)n1	KDM5B inh 4.5µM
COc1ccc(-c2[nH]nc3ncc(-c4ccc(F)cc4OC)nc23)c(C)c1	KDM5B inh 7.9µM
O=C(O)Cn1ccc2cc(OCC3CCN(C(=O)COc4ccccc4)CC3)cnc21	KDM5B inh 35.5µM
COc1cccc(NC(=O)c2cc3c(N(C)Cc4ccccc4)nc(C)cn3n2)c1	KDM5B inh 28µM
COc1ccc(-c2cc(C(=O)N3CCC(Cc4ccccc4)CC3)c3cnn(C)c3n2)cc1	none (no result: SNCA viab count, SNCA expr inh, KDM5B inh)
O=C(NCc1ccccc1)N1CCCC(c2nccn2CC2CCC2)C1 (stereo not given)	SNCA expr inh inconclusive
COC(=O)[C@@H]1Cc2nc[nH]c2CN1Cc1ccc(C(=O)O)cc1	KDM5B inh 40µM
CCCNc1cc(N2CCC(CCC(=O)N3CCN(c4ccc(F)cc4)CC3)CC2)ncn1	SNCA expr inh inconclusive
CCCc1noc(-c2cccn3c(CNC(=O)c4cccc(F)c4)nnc23)n1	KDM5B inh 25µM
O=C(Nc1ccc(Oc2ccccc2)cc1)c1cc2n(n1)CC(c1ccc(Cl)cc1)OC2 (stereo not given)	SNCA expr inh inconclusive, KDM5B inh inconclusive
CNC(=O)c1cccc2c(C)nnn12	KDM5B inh 32µM
O=C1c2c(nc(CNCc3cnccn3)n2Cc2ccccc2)NCCN1Cc1cccc(Cl)c1	KDM5B inh 25µM
Cc1nnn2c(C(=O)NCc3ccc(Cl)nc3)cccc12	KDM5B inh 35µM
COC(=O)c1c(NC(C)=O)c2cc(NC(C)CC(C)(C)O)cnc2n1CCC(C)C (stereo not given)	SNCA viab count inconclusive, KDM5B inh 20µM
Cc1nc2ncccn2c1C(=O)N1C[C@H]2C(=O)NC[C@@]2(C(=O)O)C1	KDM5B inh 28.2µM
O=c1c2nc(-c3ccccc3)ccc2ncn1Cc1ccccn1	KDM5B inh 40µM
O=C(c1cc(F)ccc1F)N1CC(Oc2ccccc2-c2nc(C3CC3)no2)C1	none (no result: KDM5B inh)
O=C(NC1CCc2nn(CC3CC3)c(=O)n2CC1)c1n[nH]c2ccccc12 (stereo not given)	KDM5B inh 28µM
CC1(C(=O)NCc2cccnc2)CCc2cnc(NCc3ccccc3)nc21 (stereo not given)	SNCA expr inh inconclusive, KDM5B inh 32µM
Cc1cccc(C)c1-c1nc(C(=O)NCc2ccc3c(c2)OCO3)n2ccccc12	KDM5B inh 28µM
CCCc1ccc(S(=O)(=O)N2CCC3(CC2)[C@H](C(=O)NC)[C@@H](OC(N)=O)C(=O)N3C)cc1	none (no result: SNCA viab count, SNCA expr inh, KDM5B inh)
O=C(NCC1Cn2cccc2C(=O)N1Cc1ccccc1)C1CC1 (stereo not given)	none
O=C(CCc1cc(Cl)no1)N1CCc2nc3cc(-c4ccccc4)[nH]n3c(=O)c2C1	SNCA expr inh inconclusive, KDM5B inh 7.9µM
Cc1ccsc1/C=C1\Oc2cc(OC(=O)C(C)(C)C)ccc2C1=O	none (no result: SNCA viab count, IP6K1 inhibitor, SNCA expr inh)
COc1cccc(CC(=O)N2CCC3(CC2)C(OC)C(=O)N3CC2CC2)c1 (stereo not given)	none (no result: KDM5B inh)
CC(C)CNC(=O)c1cc(-c2ccc(F)cc2)c2nncn2n1	SNCA expr inh inconclusive (no result: KDM5B inh)
COc1ccc2nc3n(c2c1)[C@@H](CNS(=O)(=O)c1ccc(F)cc1)COC3	none
CCn1cc(-c2cc3c(cn2)CN(CCc2ccccc2)CCN3)cn1	KDM5B inh 35µM
NC(=O)Cn1ccc2cc(OCC3CCN(C(=O)CC4CC4)CC3)cnc21	KDM5B inh 35.5µM
Cc1ccc(CN(C)CC(=O)NC(=O)NCc2ccco2)cc1	none (no result: SNCA viab count, IP6K1 inhibitor, SNCA expr inh)
N#Cc1ccc(NC2CC(c3cc(N4CCC(O)C4)ncn3)C2)nc1 (stereo not given)	KDM5B inh 31.6µM
O=C(NCc1ccc2c(c1)OCO2)c1nc(-c2cccnc2)c2cnccn12	KDM5B inh 28µM
c1coc(-c2nc3ccncc3[nH]2)c1	KDM5B inh 32µM!
O=[S+]([O-])(c1cccc(C(F)(F)F)c1)N1CCCN(c2ccnc3ccnn23)CC1	none (no result: KDM5B inh)
COc1ccc2c(c1)C(C[C@H]1CN(C(=O)C(C)(C)C)CC[C@H]1CC(=O)O)=NCC2	KDM5B inh 35µM
CCNc1cc(N2CCC(CCC(=O)NCC3CC3)CC2)ncn1	SNCA expr inh inconclusive
Cc1cc(F)ccc1OC1CN(Cc2ccc(N(C)C)cc2)C1	none
CCCCCC(=O)Nc1nc2c(s1)C[C@@H]1[C@](C)(CO)[C@H](O)CC[C@@]1(C)[C@@H]2CC(=O)N[C@H](C)c1ccccc1	none
O=C(NC1CCN(c2ccc3nnc(-c4ccccc4)n3n2)CC1)c1ccc(Cl)cc1	none (no result: SNCA viab count, SNCA expr inh, KDM5B inh)
CC(C)(O)Cn1c(NC(=O)c2ccc(-c3cn[nH]c3)s2)nc2cc(CN3CCOCC3)ccc21	SNCA viab count inconclusive, SNCA expr inh 3.41µM (no result: IP6K1 inhibitor, KDM5B inh)
